# Shown is part of a subset that was picked to be rich in hits.
# GALK inhibitor: qHTS Assay for Inhibitors of Human Galactokinase (GALK); P51570; Purified GALK, Kinase-Glo residual ATP luminescence; Potency, µM (titrated, usually from 57.5 µM), inactives show top-dose activity change, negative = inhibition, hits mostly inhibitors; actives 0.007% (n = 270,000); also: potency is read from the fitted curve at half-maximal effect
# Target sequence (P51570 whole entry, looked up): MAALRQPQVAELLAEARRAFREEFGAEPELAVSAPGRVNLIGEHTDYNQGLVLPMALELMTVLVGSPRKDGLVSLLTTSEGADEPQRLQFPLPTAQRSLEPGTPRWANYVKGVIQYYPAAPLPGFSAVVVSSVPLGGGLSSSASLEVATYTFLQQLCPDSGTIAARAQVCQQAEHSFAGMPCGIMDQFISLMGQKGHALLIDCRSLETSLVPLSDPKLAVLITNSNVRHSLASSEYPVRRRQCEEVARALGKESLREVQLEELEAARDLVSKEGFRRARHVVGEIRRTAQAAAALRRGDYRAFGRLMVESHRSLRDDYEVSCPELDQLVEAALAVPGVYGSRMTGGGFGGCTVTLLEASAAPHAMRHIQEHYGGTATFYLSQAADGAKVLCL
#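 Galactose (100 uM) and ATP (35 uM) were turned over by 5 nM GALK for 1 h at RT. Kinase-Glo Plus then converted the remaining ATP into a luminescent signal.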
# JMJD2E inh: qHTS Assay for Inhibitors of Human Jumonji Domain Containing 2E (JMJD2E); Lysine-specific demethylase 4E (Homo sapiens), B2RXH2; JMJD2E catalytic domain, FDH-coupled NADH fluorescence (FDH is formaldehyde dehydrogenase); Potency, µM (series often up to 57.1 µM), for inactives: at the top dose activity change, negative = inhibition, usual class: inhibitors; actives 1.6% (n = 230,000); AID 2147, 2009; active = well fitted inhibition curve with a large enough effect, not every such curve was filed as active; inconclusive = small, poorly fitted or top-dose-only effect, or another doubt; inactive = no such curve, though single readings can be large or run the other way;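 also: potency is read from the fitted curve at half-maximal effect; 0% = wells with enzyme and -100% = buffer wells without enzyme; nearly all actives have a fitted effect of over 50% in size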
# Eya2 phos inh: qHTS Assay for Inhibitors of the Phosphatase Activity of Eya2; recombinant Eya2, OMFP fluorescence dephosphorylation (OMFP is methylfluorescein phosphate); Potency, µM (series often up to 76.9 µM), inactives show at the top dose activity, negative = inhibition, most hits filed as inhibitors; AID 488837, 2010; actives 0.006% (n = 330,000); also: potency is read from the fitted curve at half-maximal effect
#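 Eya2 (0.2 uM) preincubated 10 min at ambient with compound, then OMFP substrate added at 50 uM; 10 min reaction in 50 mM HEPES pH 7.5, 50 mM NaCl, 5 uM MgCl2, 0.05% BSA, 1 mM DTT. Fluorescence read at Ex 485/Em 525 nm.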
# Six1-Eya2 inh: qHTS Assay for Inhibitors of the Six1/Eya2 Interaction. Homeobox protein SIX1 (Homo sapiens) + Protein phosphatase EYA2 (Homo sapiens), …. AlphaScreen GST-Six1/His-Eya2 binding, biochemical; stronger effect = lower value. activity change, % (no concentration beside the values). actives 0.56% (n = 360,000). AID 651725, 2012; in the data active = activity change below about -65%; inconclusive = mostly about -30% to -63%
#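 Six1/Eya2 binding was read as AlphaScreen signal after compounds were pinned into GST-Six1 plus His-tagged Eya2 (5X stock 250/500 nM) in pH 8.0 Tris/NaCl/TCEP buffer, beads added, then incubated 1 h, 37 C, dark.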
# CtBP-E1A inh: qHTS Assay for Inhibitors of the CtBP/E1A Interaction. CtBP / adenovirus E1A interaction (AlphaScreen). AlphaScreen GST-E1A/His-CtBP binding, 1536-well; stronger effect = lower value. activity change, % (test concentration not listed). actives 0.49% (n = 340,000). AID 651724, 2012; in the data active = activity change below about -65%; inconclusive = mostly about -30% to -63%
#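 AlphaScreen with 125 nM GST-E1A and 125 nM His-CtBP (5X stocks) in Tris pH 8.0, 300 mM NaCl, BSA, Tween 20, TCEP. Compounds preincubated 2 h at 37 deg C, then glutathione donor/nickel acceptor beads added for 1 h at 37 deg C in dark.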
# Apoferritin bind: qHTS Assay for Identification of Novel General Anesthetics. Ferritin light chain (Equus caballus), P02791. apoferritin/1-aminoanthracene competitive binding, fluorescence. Potency, µM (titrated, usually from 77.5 µM), for the others: at the highest dose activity change, negative = displacement, usual class: inhibitors. actives 0.074% (n = 350,000); also: potency is read from the fitted curve at half-maximal effect; nearly all actives have a fitted effect of over 20% in size
# Target sequence (P02791 2-175 limits assumed): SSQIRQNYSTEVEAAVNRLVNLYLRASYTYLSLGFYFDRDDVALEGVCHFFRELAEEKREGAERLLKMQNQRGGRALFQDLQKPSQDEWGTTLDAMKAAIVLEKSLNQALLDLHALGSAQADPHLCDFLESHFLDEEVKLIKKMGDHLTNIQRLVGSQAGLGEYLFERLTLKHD
#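 Horse-spleen apoferritin (10 uM) in 50% saturated 1-aminoanthracene in PBS was incubated 10 min at room temperature with compound. Fluorescence (ex 380, em 535 nm) was normalized to free and bound 1-AMA, with concentration-response fitted by a four-parameter Hill equation.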
# * = called active by the depositor; ? = inconclusive; nt = not tested or not shown; [ ] = remark or other dose. Unless noted, calls follow the shape of the dose curve; as a rule, active = well fitted curve in the direction sought with a large enough effect; inconclusive = small, poorly fitted or top-dose-only effect, or another doubt; inactive = no such curve, though single readings can be large; an effect the other way counts as inactive or inconclusive. Unless noted, % is scaled to controls: 0 for no effect and ±100 for the full control effect.
SMILES,GALK inhibitor,JMJD2E inh,Eya2 phos inh,Six1-Eya2 inh,CtBP-E1A inh,Apoferritin bind
O=c1[nH][nH]c(=S)n1-c1ccccc1C(F)(F)F,1%,6.3µM*,2%,nt,nt,1%
O=C(Cn1c(=O)oc2cc(S(=O)(=O)N3CCCCC3)ccc21)NCc1ccc(Cl)cc1,nt,nt,nt,nt,nt,-14%
Cc1cccc(C)c1NC(=O)C1(C)CSCC(=O)N1CCc1c[nH]c2ccccc12 (stereo not given),nt,nt,nt,-8,-7,nt
COc1ccc(-n2nc3c(N4CCCC(C(=O)NCCc5ccc(C)cc5)C4)nnc(C)c3c2C)cc1 (stereo not given),nt,nt,nt,nt,nt,-14%
O=C(CSc1n[nH]c(-c2ccncc2)n1)Nc1ccc(F)cc1,16%,nt,7%,1,0,1%
CC(C)Oc1ccc(CNS(=O)(=O)c2ccc(-c3cc(C(F)(F)F)on3)s2)cc1,nt,nt,nt,nt,nt,-8%
Cc1ccc(CNC(=O)CCc2cn(Cc3ccc(C)cc3)c3ccccc23)cc1,nt,nt,nt,nt,nt,-10%
O=C(O)COc1ccccc1C(Nc1cccnc1)c1cc(Cl)c2cccnc2c1O (stereo not given),-1%,-4%,4%,-67*,-91*,28µM*
CCOc1ccc(CCNC(=O)c2cc(=O)[nH]c3ccc(S(=O)(=O)N4CCCCC4)cc23)cc1OCC,nt,nt,nt,nt,nt,14%
O=C(NCc1ccccc1)c1ccc(CS(=O)(=O)c2c(Cl)cccc2Cl)o1,nt,nt,nt,nt,nt,-5%
CC1=C(C(=O)OC(C)C)C(c2ccc(N(C)C)cc2)C2=C(CC(C)(C)CC2=O)N1 (stereo not given),-2%,14µM*,10%,?,-25,3%
C=CCc1cccc(C2C(C)CCC3C(=O)N4C(Cc5c([nH]c6ccccc56)C4c4cc(OC)c(OC)c(OC)c4)C(=O)N32)c1 (stereo not given),nt,nt,nt,nt,nt,-5%[15.3 µM]
CO/C=C\C=C/c1nnn(-c2ccc(Cl)cc2)n1,nt,25µM*,2%,-9,3,-2%
Cc1ccc(C(=O)N/N=C/c2cc(Br)ccc2O)cn1,-4%,nt,6%,-89*,-91*,-11%
CCC(=O)NC(c1ccco1)c1cc(Cl)c2ccccc2c1O (stereo not given),nt,nt,11%,nt,nt,nt
N#Cc1ccc(NC(=O)Cn2c3[n+](c4ccc(C(F)(F)F)cc42)CCCCC3)cc1,3%,25µM*,2%,10,3,-9%
COc1cccc(/C=N/Nc2nc3ccccc3[nH]2)c1O,6%,4.5µM*,-1%,-8,nt,46%
COc1ccc(NC(=O)N(CCC(C)C)C(C)c2cccs2)c(OC)c1 (stereo not given),nt,nt,nt,nt,nt,20%
CC(=O)N1CCN(c2ccc(NCc3ccccc3)cc2)CC1,-2%,-6%,-11%,-13,-3,-19%
FC(F)(F)c1cnc(C(c2ccccc2)c2ncn[nH]2)c(Cl)c1 (stereo not given),0%,11%,-3%,1,0,-4%
COc1cc2c(cc1[N+](=O)[O-])-c1ccc([N+](=O)[O-])cc1C2=NNC(N)=S,nt,nt,nt,-73*,?,nt
Cc1ccccc1C(=O)Nc1cccc(C(=O)N/N=C/c2cc(Cl)cc([N+](=O)[O-])c2O)c1,0%,-3%,-7%,?,-73*,?
O=c1cc(-c2cccc(O)c2)oc2c(O)c(O)ccc12,nt,7.9µM*,nt,nt,nt,nt
COc1cc(-c2nc3nc[nH]n3c2Nc2ccc(C(C)C)cc2)ccc1O,nt,nt,nt,nt,nt,-11%
Cc1cc(=O)n(CCc2ccccc2)c(O)c1C#N,-5%,11µM*,4%,1,-1,-7%
SMILES,GALK inhibitor,JMJD2E inh,Eya2 phos inh,Six1-Eya2 inh,CtBP-E1A inh,Apoferritin bind
COc1ccc2ccccc2c1/C=N/Nc1ccc(Cl)c(C(=O)O)c1,-3%,nt,16%,-21,-24,-11%
COC(=O)[C@H](COC(C)(C)C)NC(=O)O[C@@H]1C(=O)c2ccc(OC)cc2O[C@H]1c1ccc2c(c1)OCO2,nt,-15%,nt,nt,nt,nt
CC[C@H](C)[C@@H](NC(=O)O[C@@H]1Cc2cc(Br)ccc2O[C@H]1c1cccc(OC)c1)C(=O)OC,nt,12%,nt,nt,nt,nt
N/C(=N\OC(=O)Cc1ccccc1)c1ccccn1,-2%,6%,7%,0,-3,-16%
O=C(CC(=O)N/N=C/c1ccccc1O)NCc1cccnc1,-2%,-2%,6%,-90*,-2,18%
Cc1ccc(C(=O)COC(=O)CSc2cccc3cccnc23)c(C)c1,nt,nt,nt,0,-77*,nt
O=C1CCCC2=C1C1(CCCCC1)N=C(Nc1nc3ccccc3o1)N2,22µM*,6%,-1%,1,-3,2%
CCC(=O)O[C@@H]1[C@H](C)O[C@H](O[C@H]2[C@@H](N(C)C)[C@H](O)[C@@H](O[C@@H]3[C@@H](CC=O)C[C@@H](C)[C@@H](O)/C=C\C=C/C[C@@H](C)OC(=O)C[C@@H](OC(=O)CC)[C@H]3OC)O[C@H]2C)C[C@]1(C)O,nt,6%[25.5 µM],nt,nt,nt,-5%[29.3 µM]
O=C1c2sc3nc4n(c(=O)c3c2CCC1Br)CCCCC4 (stereo not given),2%,18µM*,0%,-3,5,-18%
CCOc1ccc(NC(=O)c2oc3ccccc3c2NC(=O)COc2cccc(OC)c2)cc1,nt,nt,nt,nt,nt,-6%
CCc1ccc(OC(C)C(=O)N2CCC(c3nc4ccccc4s3)CC2)cc1 (stereo not given),nt,nt,nt,nt,nt,9%
COc1ccc(C(=O)NC(=S)NNC(=O)c2ccccc2O)cc1,1%,nt,-16%,-92*,-12,-1%
NC(=O)c1ccc(-n2nnnc2SCC(=O)c2ccc(O)c(O)c2)cc1,1%,0.71µM*,-8%,-25,?,-19%
O=[N+]([O-])c1cc2c(cc1/C=N/n1c(-c3ccccn3)n[nH]c1=S)OCO2,0%,-11%,3%,-83*,8,1%
